Data: PubChem BioAssay AID1159580 (chemical genetic matrix, 2015)
The whole screen tested about 5,500 compounds, of which about 2,000 (36%) were called active. Inconclusive results (about 18%) are left out. Rule as the data show it: active = normalized growth mostly below about 0.91 (no sharp cut-off); inconclusive = no clear call, values can overlap the other calls; inactive = mostly above about 0.92. The list shows a part of the results.

Experiment: chemical genetic growth profiling, strain panel (AID 1159580);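 also: tested at 20 µM; growth read once vehicle control cultures reached saturation at 30 °C; 1 = growth at the plate median or of vehicle wells; lower values mean less growth of the strain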
Details: growth OD

Measured: normalized growth

O=C(O)C1c2ccccc2Oc2ccccc21
inactive: S. cerevisiae deletion strains, locus YAL013W, strain DEP1, hits give low values 0.999 | S. cerevisiae deletion strains, locus YBR229C, strain ROT2, hits give low values 0.993 | S. cerevisiae deletion strains, locus YCL061C, strain MRC1, hits give low values 0.99 | S. cerevisiae deletion strains, locus YDL101C, strain DUN1, hits give low values 1 | S. cerevisiae deletion strains, locus YDL134C, strain PPH21, hits give low values 1 | S. cerevisiae deletion strains, locus YDR150W, strain NUM1, hits give low values 0.962 | S. cerevisiae deletion strains, locus YEL061C, strain CIN8, hits give low values 0.996 | S. cerevisiae deletion strains, locus YGR078C, strain PAC10, hits give low values 0.984 | S. cerevisiae deletion strains, locus YHR030C, strain SLT2, hits give low values 0.987 | S. cerevisiae deletion strains, locus YHR087W, strain rtc3, hits give low values 0.971 | S. cerevisiae deletion strains, locus YJL187C, strain SWE1, hits give low values 0.992 | S. cerevisiae deletion strains, locus YJR043C, strain POL32, hits give low values 1 | S. cerevisiae deletion strains, locus YJR075W, strain HOC1, hits give low values 0.975 | S. cerevisiae deletion strains, locus YLR039C, strain RIC1, hits give low values 0.984 | S. cerevisiae deletion strains, locus YLR058C, strain SHM2 (second series), hits give low values 0.998 | S. cerevisiae deletion strains, locus YLR085C, strain ARP6, hits give low values 0.969 | S. cerevisiae deletion strains, locus YLR262C, strain YPT6, hits give low values 1 | S. cerevisiae deletion strains, locus YML094W, strain GIM5, hits give low values 1.03 | S. cerevisiae deletion strains, locus YMR219W, strain ESC1, hits give low values 0.989 | S. cerevisiae deletion strains, locus YMR263W, strain SAP30, hits give low values 1.01 | S. cerevisiae deletion strains, locus YNL128W, strain TEP1, hits give low values 1.01 | S. cerevisiae deletion strains, locus YNL153C, strain GIM3, hits give low values 0.983 | S. cerevisiae deletion strains, locus YNL298W, strain CLA4 (second series), hits give low values 0.993 | S. cerevisiae deletion strains, locus YNL322C, strain KRE1, hits give low values 0.976 | S. cerevisiae deletion strains, locus YNR030W, strain Alg12, hits give low values 1.01 | S. cerevisiae deletion strains, locus YPL055C, strain LGE1, hits give low values 0.964 | S. cerevisiae deletion strains, locus YPL241C, strain CIN2, hits give low values 0.971 | S. cerevisiae deletion strains, locus YPR135W, strain CTF4, hits give low values 1.03 | S. cerevisiae strains, strain wild type, hits give low values 1.01
